These results are taken from ChEMBL document CHEMBL2218924, “A broad activity screen in support of a chemogenomic map for kinase signalling research and drug discovery” (Biochem J, 2013).

One assay addresses T1, Dual specificity mitogen-activated protein kinase kinase 7 (Homo sapiens) (UniProt O14733).
T1 sequence (whole entry): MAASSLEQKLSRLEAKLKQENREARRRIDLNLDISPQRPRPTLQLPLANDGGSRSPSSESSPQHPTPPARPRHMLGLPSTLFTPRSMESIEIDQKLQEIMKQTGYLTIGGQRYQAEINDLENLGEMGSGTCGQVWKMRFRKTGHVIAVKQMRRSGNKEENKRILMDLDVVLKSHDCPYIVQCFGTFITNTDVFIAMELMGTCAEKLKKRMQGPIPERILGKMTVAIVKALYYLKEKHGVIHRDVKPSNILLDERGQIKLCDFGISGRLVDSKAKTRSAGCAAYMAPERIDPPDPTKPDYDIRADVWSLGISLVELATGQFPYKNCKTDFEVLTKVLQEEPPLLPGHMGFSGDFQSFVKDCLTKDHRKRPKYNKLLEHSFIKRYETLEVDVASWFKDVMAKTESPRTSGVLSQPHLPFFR
The conditions noted are these: at 1 µM.
For the compound `Cn1c2ccccc2c2c3c(c4c5ccccc5n(CCC#N)c4c21)CNC3=O`, the residual activity was determined as 52%.

For `Nc1ncnc2c1cnn2-c1ccccc1`, the residual activity came out at 97%.

Turning to `COc1ccc(COc2ccc(Cc3cnc(N)nc3N)cc2OC)cc1`, the residual activity worked out at 113%.

`O=C1Cc2c([nH]c3ccc([N+](=O)[O-])cc23)-c2ccccc2N1`: the residual activity turned out to be 73%.

With `O=c1cc(N2CCOCC2)oc2c1ccc1ccccc12`, the residual activity came out at 102%.

`N#C/C(=C\c1ccc(O)c(O)c1)C(=O)NCc1ccccc1`: the residual activity amounted to 83%.

`Nc1ncnc2c1c(-c1ccc(Oc3ccccc3)cc1)cn2C1CCCC1`: the residual activity is 95%.

Regarding `O=C1NC(=O)C(c2cn(CCCO)c3ncccc23)=C1c1cnccn1`, the residual activity stood at 100%.

Consider `O=C(Nc1nc2ccccc2n1CCN1CCOCC1)c1cccc([N+](=O)[O-])c1`, for which the residual activity was 75%.

For the compound `NCCNc1ncc(C(N)=O)c(Nc2cccc(C(F)(F)F)c2)n1`, the residual activity was determined as 73%.

On to `CC(C)(C)n1nc(Cc2cccc3ccccc23)c2c(N)ncnc21`, for which the residual activity was found to be 98%.

Regarding `O=C(CCCc1ccc(-c2ccccc2F)cc1)Nc1ccc(O)cc1`, the residual activity amounted to 89%.

On to `CSc1nc(-c2ccc(F)cc2)c(-c2ccnc(NC(C)c3ccccc3)c2)[nH]1` (configuration not stated), for which the residual activity worked out at 99%.

Regarding `CC(C)[C@H](CO)Nc1nc(Nc2cc(N)cc(Cl)c2)c2ncn(C(C)C)c2n1`, the residual activity is 95%.

Take `O=C1Nc2ccc(Cl)cc2/C1=C/c1cc(Cl)c(O)c(Cl)c1`: the residual activity came to 95%.

With `COc1cc2nccc(Oc3ccc(NC(=S)NC(=O)c4ccccc4C)cc3)c2cc1OC`, the residual activity is 93%.

With `N#C/C(=C1/Nc2ccccc2S1)c1ccnc(NCCc2cccnc2)n1`, the residual activity is 67%.

For the compound `CC(C)(C)c1nc2c3ccc(F)cc3c3c(=O)[nH]ccc3c2[nH]1`, the residual activity turned out to be 69%.

For the compound `O=C1Cc2c([nH]c3ccc(Br)cc23)-c2ccccc2N1`, the residual activity amounted to 95%.

Take `O=c1c(-c2ccc(F)cc2)c(-c2ccncc2)[nH]n1-c1ccc(Cl)cc1`: the residual activity came out at 77%.

Take `N#Cc1c(NC(=O)c2cccc3ccccc23)sc2c1CCCC2`: the residual activity stood at 88%.

For `Fc1ccc(-c2nc3n(c2-c2ccncc2)CCS3)cc1`, the residual activity came to 82%.

In the case of `O=c1cc(N2CCNCC2)oc2c(-c3ccccc3)cccc12`, the residual activity amounted to 100%.

Turning to `O=C1NC(=O)c2c1c1c3ccccc3[nH]c1n1cncc21`, the residual activity was 42%.

Regarding `Nc1n[nH]c2nc3ccccc3nc12`, the residual activity turned out to be 88%.

Regarding `NC(=O)c1ccc(-c2nc(-c3ccc4c(c3)OCCO4)c(-c3ccccn3)[nH]2)cc1`, the residual activity was determined as 91%.

Consider `NC(=O)Nc1sc(-c2ccc(F)cc2)cc1C(N)=O`, for which the residual activity was 96%.

Turning to `O=C(c1ccccc1)c1ccc(N2CCOCC2)cc1O`, the residual activity came to 98%.

The next assay has as its target T1, Dual specificity mitogen-activated protein kinase kinase 7 (Homo sapiens). Conditions: at 10 µM.
In the case of `Cn1c2ccccc2c2c3c(c4c5ccccc5n(CCC#N)c4c21)CNC3=O`, the residual activity came to 34%.

On to `Nc1ncnc2c1cnn2-c1ccccc1`, for which the residual activity worked out at 94%.

With `COc1ccc(COc2ccc(Cc3cnc(N)nc3N)cc2OC)cc1`, the residual activity was found to be 80%.

For `O=c1cc(N2CCOCC2)oc2c1ccc1ccccc12`, the residual activity was determined as 94%.

Take `N#C/C(=C\c1ccc(O)c(O)c1)C(=O)NCc1ccccc1`: the residual activity stood at 68%.

As to `Nc1ncnc2c1c(-c1ccc(Oc3ccccc3)cc1)cn2C1CCCC1`, the residual activity was 79%.

Turning to `O=C(NC(NC(=S)Nc1ccc(F)c([N+](=O)[O-])c1)C(Cl)(Cl)Cl)C(c1ccccc1)c1ccccc1` (configuration not stated), the residual activity stood at 96%.

Turning to `O=C1NC(=O)C(c2cn(CCCO)c3ncccc23)=C1c1cnccn1`, the residual activity was 99%.

Turning to `O=C(Nc1nc2ccccc2n1CCN1CCOCC1)c1cccc([N+](=O)[O-])c1`, the residual activity was 87%.

As to `NCCNc1ncc(C(N)=O)c(Nc2cccc(C(F)(F)F)c2)n1`, the residual activity turned out to be 38%.

On to `O=C(O)/C=C/c1cc(Br)c(Br)c(Br)c1Br`, for which the residual activity is 71%.

As for `CC(C)(C)n1nc(Cc2cccc3ccccc23)c2c(N)ncnc21`, the residual activity was 94%.

For the compound `O=C(CCCc1ccc(-c2ccccc2F)cc1)Nc1ccc(O)cc1`, the residual activity was determined as 85%.

Consider `CSc1nc(-c2ccc(F)cc2)c(-c2ccnc(NC(C)c3ccccc3)c2)[nH]1` (configuration not stated), for which the residual activity came to 48%.

`CCN(CC)CCNC(=O)c1c(C)[nH]c(/C=C2\C(=O)Nc3ccc(Cl)cc32)c1C`: the residual activity turned out to be 81%.

On to `O=C1Nc2ccc(Cl)cc2/C1=C/c1cc(Cl)c(O)c(Cl)c1`, for which the residual activity came out at 61%.

For `COc1cc2nccc(Oc3ccc(NC(=S)NC(=O)c4ccccc4C)cc3)c2cc1OC`, the residual activity came to 87%.

In the case of `N#C/C(=C1/Nc2ccccc2S1)c1ccnc(NCCc2cccnc2)n1`, the residual activity is 42%.

With `CC(C)(C)c1nc2c3ccc(F)cc3c3c(=O)[nH]ccc3c2[nH]1`, the residual activity amounted to 35%.

For the compound `O=C1Cc2c([nH]c3ccc(Br)cc23)-c2ccccc2N1`, the residual activity came out at 62%.

`O=c1c(-c2ccc(F)cc2)c(-c2ccncc2)[nH]n1-c1ccc(Cl)cc1`: the residual activity stood at 22%.

As to `N#Cc1c(NC(=O)c2cccc3ccccc23)sc2c1CCCC2`, the residual activity was 82%.

Turning to `Fc1ccc(-c2nc3n(c2-c2ccncc2)CCS3)cc1`, the residual activity stood at 83%.

With `O=c1cc(N2CCNCC2)oc2c(-c3ccccc3)cccc12`, the residual activity came out at 79%.

Take `O=C1NC(=O)c2c1c1c3ccccc3[nH]c1n1cncc21`: the residual activity came out at 27%.

For the compound `Nc1n[nH]c2nc3ccccc3nc12`, the residual activity was found to be 81%.

With `NC(=O)c1ccc(-c2nc(-c3ccc4c(c3)OCCO4)c(-c3ccccn3)[nH]2)cc1`, the residual activity stood at 95%.

For the compound `NC(=O)Nc1sc(-c2ccc(F)cc2)cc1C(N)=O`, the residual activity was 44%.

With `O=C(c1ccccc1)c1ccc(N2CCOCC2)cc1O`, the residual activity was 85%.
